{"source": "PubChem BioAssay (NCATS)", "key": {"[1]": {"experiment": "AP1 Signaling Pathway (AID 357; active = well fitted curve in either direction with a large enough effect, not every such curve was filed as active)", "conditions": "ME-180 AP-1-bla reporter, EGF-induced, beta-lactamase ratio, 5 h; at 7.69 µM (top of the series) unless noted", "in_short": "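Cells are seeded overnight, exposed to compound titrations and an EC50 level of EGF for 5 hours at 37 °C, then loaded with CCF4 dye for 2.5 hours. Beta-lactamase activity under the AP-1 element is read as a blue/green ratio.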"}, "[2]": {"target": "Cytochrome P450 1A2 (Homo sapiens) (UniProt P05177)", "sequence (P05177 whole entry, looked up)": "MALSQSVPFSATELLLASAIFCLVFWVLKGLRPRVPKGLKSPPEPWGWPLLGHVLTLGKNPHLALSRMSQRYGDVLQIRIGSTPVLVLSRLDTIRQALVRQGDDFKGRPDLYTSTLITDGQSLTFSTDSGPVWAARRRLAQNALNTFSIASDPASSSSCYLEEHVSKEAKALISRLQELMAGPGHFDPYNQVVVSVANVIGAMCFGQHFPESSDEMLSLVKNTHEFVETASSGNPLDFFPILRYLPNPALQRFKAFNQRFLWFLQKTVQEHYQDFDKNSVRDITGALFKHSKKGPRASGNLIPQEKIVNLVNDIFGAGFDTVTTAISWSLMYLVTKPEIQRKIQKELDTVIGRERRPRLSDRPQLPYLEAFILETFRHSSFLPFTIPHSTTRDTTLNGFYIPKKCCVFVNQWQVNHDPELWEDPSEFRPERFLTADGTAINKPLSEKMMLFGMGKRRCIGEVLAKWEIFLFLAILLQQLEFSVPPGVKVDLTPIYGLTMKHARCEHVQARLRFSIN", "experiment": "p450-cyp1a2 (AID 410; calls by dose curve)", "in_short": "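Luminescent demethylation readout: Luciferin-ME (100uM, equal to Km) turned over by 20nM CYP1A2 for 60 min at room temperature after NADPH regeneration addition, following 10 min compound preincubation. Normalization used 57 uM furafylline as full inhibition.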"}, "[3]": {"experiment": "NFAT Signaling Pathway (AID 444; active = well fitted curve in either direction with a large enough effect, not every such curve was filed as active;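 note: carbachol stimulus at about its EC50 of 1 µM final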)", "conditions": "Jurkat NFAT-bla M1, carbachol, beta-lactamase ratio, 5 h; at 7.69 µM (top of the series) unless noted", "in_short": "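Jurkat cells carrying an NFAT-driven β-lactamase reporter and co-transfected muscarinic M1 receptor were treated with compound plus carbachol (1 uM final, an EC50 level) for 5 h at 37 °C. CCF4 loading followed for 1 h at RT; 460/530 nm ratio gave %activity.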"}, "[4]": {"target": "Glucocorticoid receptor (Homo sapiens) (UniProt P04150)", "sequence (P04150 whole entry, looked up, the tested form may be a part)": "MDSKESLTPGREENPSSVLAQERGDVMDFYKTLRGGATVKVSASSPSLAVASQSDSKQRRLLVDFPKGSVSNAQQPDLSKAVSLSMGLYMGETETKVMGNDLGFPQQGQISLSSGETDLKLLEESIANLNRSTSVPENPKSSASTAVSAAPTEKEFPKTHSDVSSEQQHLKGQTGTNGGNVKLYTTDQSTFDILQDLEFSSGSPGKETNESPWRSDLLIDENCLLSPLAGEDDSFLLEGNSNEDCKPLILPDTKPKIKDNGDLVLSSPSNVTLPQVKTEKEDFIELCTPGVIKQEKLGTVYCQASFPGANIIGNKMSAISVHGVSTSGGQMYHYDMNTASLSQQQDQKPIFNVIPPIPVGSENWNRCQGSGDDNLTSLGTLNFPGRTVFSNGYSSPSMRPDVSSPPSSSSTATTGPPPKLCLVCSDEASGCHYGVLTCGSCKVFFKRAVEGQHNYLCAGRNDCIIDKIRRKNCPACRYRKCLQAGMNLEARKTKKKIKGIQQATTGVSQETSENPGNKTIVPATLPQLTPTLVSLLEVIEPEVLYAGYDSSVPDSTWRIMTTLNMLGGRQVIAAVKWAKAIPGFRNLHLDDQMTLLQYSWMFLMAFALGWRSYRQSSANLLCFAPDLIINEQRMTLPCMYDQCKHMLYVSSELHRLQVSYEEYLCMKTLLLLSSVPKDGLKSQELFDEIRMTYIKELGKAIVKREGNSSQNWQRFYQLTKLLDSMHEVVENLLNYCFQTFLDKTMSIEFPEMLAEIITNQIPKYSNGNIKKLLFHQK", "experiment": "GR-GFP Redistribution (AID 450;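 active = compounds whose dose series gives a full or clear partial fitted curve of increased nuclear translocation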; note: potency is the fitted concentration of half-maximal effect)", "conditions": "U2OS GR-GFP nuclear translocation, laser cytometry, 2 h"}, "[5]": {"target": "Glucocorticoid receptor (Homo sapiens) (UniProt P04150)", "experiment": "GR-EFC Redistribution (AID 451; calls by dose curve; note: potency is the fitted concentration of half-maximal effect)", "conditions": "CHO-K1 GR-EFC translocation, beta-gal luminescence, 2 h", "in_short": "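CHO-K1 cells stably expressing nuclear-localized β-gal enzyme acceptor and GR fused C-terminally to the enzyme donor fragment; ligand-driven nuclear translocation restores β-gal by complementation. Compounds titrated up to 46 uM final, 2 h at 37 °C; luminescence read.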"}, "[6]": {"target": "3',5'-cyclic-AMP phosphodiesterase 4B (Homo sapiens) (UniProt Q07343)", "sequence (Q07343 whole entry, looked up)": "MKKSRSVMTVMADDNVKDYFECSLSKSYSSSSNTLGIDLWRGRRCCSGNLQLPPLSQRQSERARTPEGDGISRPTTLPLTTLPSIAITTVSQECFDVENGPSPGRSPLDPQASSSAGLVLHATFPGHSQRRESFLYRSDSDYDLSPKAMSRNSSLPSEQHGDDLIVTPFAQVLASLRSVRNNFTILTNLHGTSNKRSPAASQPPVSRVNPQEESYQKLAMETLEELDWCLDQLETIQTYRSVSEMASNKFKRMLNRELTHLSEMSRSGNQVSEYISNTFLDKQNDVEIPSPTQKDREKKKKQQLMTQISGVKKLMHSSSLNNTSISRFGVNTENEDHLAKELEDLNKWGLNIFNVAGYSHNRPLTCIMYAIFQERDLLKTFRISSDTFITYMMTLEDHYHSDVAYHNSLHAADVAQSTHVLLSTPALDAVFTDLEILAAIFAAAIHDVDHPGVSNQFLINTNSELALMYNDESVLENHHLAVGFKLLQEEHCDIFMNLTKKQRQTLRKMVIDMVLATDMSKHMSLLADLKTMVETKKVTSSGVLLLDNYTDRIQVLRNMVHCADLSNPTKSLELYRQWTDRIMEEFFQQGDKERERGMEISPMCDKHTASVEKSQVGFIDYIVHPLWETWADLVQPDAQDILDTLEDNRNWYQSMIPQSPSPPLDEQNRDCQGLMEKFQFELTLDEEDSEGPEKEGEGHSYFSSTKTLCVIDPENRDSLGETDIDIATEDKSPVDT", "experiment": "qHTS Assay for Inhibitors of PDE-IV (AID 607; active = well fitted activation curve with a large enough effect in the main read-out, with a control signal flat, not every such curve was filed as active)", "in_short": "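HEK293 ACTOne cells with CNG channel (1000/well), endogenous PDE4; membrane potential dye, compounds up to 22.9 uM final. Fluorescence Ex 535/Em 590; RO 20-1724 (100 uM final) as reference.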"}, "[7]": {"target": "Guanine nucleotide-binding protein G(i) subunit alpha-1 (Homo sapiens) (UniProt P63096)", "sequence (P63096 whole entry, looked up)": "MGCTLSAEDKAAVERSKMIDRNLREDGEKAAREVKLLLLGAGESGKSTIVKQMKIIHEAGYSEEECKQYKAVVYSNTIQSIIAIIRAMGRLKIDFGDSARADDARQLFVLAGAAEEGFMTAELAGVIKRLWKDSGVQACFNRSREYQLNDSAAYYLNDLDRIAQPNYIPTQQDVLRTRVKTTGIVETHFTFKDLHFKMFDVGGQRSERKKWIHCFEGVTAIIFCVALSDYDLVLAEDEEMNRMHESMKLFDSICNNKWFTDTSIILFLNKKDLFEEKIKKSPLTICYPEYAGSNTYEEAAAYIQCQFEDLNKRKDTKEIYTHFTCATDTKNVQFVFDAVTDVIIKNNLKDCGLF", "experiment": "qHTS Assay for Inhibitors of RGS12 GoLoco Motif Activity (Green Fluorophore) (AID 879);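 note: negative values mean loss of peptide binding seen as reduced polarization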", "in_short": "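A drop in FITC polarization marked displacement of the FITC-tagged RGS12 GoLoco peptide (10 nM) from Gαi1 (50 nM). Compounds were incubated 10 min at room temperature in Tris pH 7.5 buffer containing 150 mM NaCl, 0.1 mM GDP and 0.05% NP40; unlabeled peptide titration served as control.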"}, "[8]": {"target": "Cytochrome P450 3A4 (Homo sapiens) (UniProt P08684)", "sequence (P08684 whole entry, looked up)": "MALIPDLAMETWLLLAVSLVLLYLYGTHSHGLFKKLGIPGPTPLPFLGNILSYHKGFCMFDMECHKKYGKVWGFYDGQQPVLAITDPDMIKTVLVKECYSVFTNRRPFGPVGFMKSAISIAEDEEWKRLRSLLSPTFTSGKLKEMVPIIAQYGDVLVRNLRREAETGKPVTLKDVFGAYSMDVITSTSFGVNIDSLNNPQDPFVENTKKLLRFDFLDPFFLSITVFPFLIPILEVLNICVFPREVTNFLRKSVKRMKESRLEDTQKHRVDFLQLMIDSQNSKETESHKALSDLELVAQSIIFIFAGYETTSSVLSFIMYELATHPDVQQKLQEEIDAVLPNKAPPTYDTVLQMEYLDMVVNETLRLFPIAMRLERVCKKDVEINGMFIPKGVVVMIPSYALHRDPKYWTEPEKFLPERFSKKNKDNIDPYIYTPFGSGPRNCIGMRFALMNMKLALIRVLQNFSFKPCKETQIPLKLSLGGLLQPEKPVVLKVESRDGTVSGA", "experiment": "qHTS Assay for Activators of Cytochrome P450 3A4 (AID 885); note: nearly all actives have a fitted effect of over 65% in size", "in_short": "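Human CYP3A4 dealkylates Luciferin-PPXE to luciferin, which luciferase detection converts to light. Substrate was at its KM (25uM), buffer 200mM KPO4, reaction 60 min at RT.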"}, "[9]": {"experiment": "qHTS Assay for Identification of Small Molecule Antagonists for NFkB Signaling Pathway (AID 895; active = well fitted inhibition curve with a large enough effect in the signal ratio, with a control signal flat, not every such curve was filed as active; the % refers to the signal ratio; note: potency is the fitted concentration of half-maximal effect)", "conditions": "NFkB beta-lactamase reporter cells, FRET ratio 460/530; stimulated with 10 pM TNF alpha", "in_short": "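NFkB-bla ME-180 cervical carcinoma cells with beta-lactamase reporter under NFkB response element; compounds added, then TNF alpha at 10 pM final (EC50), 5 h at 37 C. LiveBLAzer substrate 2 h, room temperature; emission 460/530 nm at 405 nm excitation.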"}, "[10]": {"target": "Muscarinic acetylcholine receptor M1 (Rattus norvegicus) (UniProt P08482)", "sequence (P08482 whole entry, looked up)": "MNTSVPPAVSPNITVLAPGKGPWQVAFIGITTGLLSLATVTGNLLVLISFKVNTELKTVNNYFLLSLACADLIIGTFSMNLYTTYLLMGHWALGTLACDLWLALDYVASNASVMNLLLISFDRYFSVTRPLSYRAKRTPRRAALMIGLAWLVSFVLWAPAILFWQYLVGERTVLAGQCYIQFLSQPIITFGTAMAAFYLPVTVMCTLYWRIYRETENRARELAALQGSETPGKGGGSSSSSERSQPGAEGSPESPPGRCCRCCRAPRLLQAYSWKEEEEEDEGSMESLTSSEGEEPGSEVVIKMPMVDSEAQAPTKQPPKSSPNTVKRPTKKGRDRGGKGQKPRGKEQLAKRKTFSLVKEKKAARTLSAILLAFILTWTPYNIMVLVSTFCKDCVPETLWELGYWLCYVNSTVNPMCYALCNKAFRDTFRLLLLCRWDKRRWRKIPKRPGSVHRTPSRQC", "experiment": "qHTS Assay for Antagonists of Acetylcholine Muscarinic M1 Receptor: Kinetic Measurement of Intracellular Calcium Response (AID 943); note: nearly all actives have a fitted effect of over 75% in size", "in_short": "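Antagonism measured as reduction of carbachol-evoked (EC80, 100 nM final) calcium flux in rat M1-CHO cells after 10 min compound exposure. Fluo-4 signal read kinetically; ratio of maximal to basal fluorescence.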"}, "[11]": {"target": "Pyruvate kinase (Leishmania mexicana) (UniProt Q27686)", "sequence (Q27686 2-499 E452W)": "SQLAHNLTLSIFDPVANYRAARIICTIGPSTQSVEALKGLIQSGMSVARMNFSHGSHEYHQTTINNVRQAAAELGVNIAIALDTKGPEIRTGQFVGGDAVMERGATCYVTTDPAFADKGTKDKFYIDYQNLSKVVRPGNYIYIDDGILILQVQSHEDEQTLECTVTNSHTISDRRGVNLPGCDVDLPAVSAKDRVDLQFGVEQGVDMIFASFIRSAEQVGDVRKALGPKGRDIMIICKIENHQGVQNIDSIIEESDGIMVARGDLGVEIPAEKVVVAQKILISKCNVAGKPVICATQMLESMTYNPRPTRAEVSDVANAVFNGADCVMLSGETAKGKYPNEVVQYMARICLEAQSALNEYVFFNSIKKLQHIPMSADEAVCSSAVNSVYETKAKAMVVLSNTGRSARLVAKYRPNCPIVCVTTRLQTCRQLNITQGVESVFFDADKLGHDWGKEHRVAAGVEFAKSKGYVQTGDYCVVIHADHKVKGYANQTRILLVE", "experiment": "qHTS Validation Assay for Inhibitors of Leishmania Mexicana Pyruvate Kinase (AID 945)", "in_short": "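Compounds are tested as eight-point concentration series. Reactions contain 0.2 nM LmPYK E451W, 0.5 mM PEP, 0.1 mM ADP, 7 mM MgCl2 and 50 mM KCl at pH 7.2, run 1 h at room temperature, then read by PKLight luminescence.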"}, "[12]": {"target": "Pyruvate kinase PKM (Homo sapiens) (UniProt P14618)", "experiment": "qHTS Assay for Activators of Human Muscle Pyruvate Kinase (AID 954; active = well fitted curve in the direction sought with a large enough effect, not every such curve was filed as active)", "in_short": "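Compound pinned into substrate mix (0.5 mM PEP, 0.1 mM ADP), then 0.1 nM PKM2 added; 1 h, RT. Stop/detection luciferase reagent added, luminescence read. Normalized to no-inhibition and no-enzyme or reference-inhibitor controls.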"}, "[13]": {"target": "Alpha-galactosidase A (Homo sapiens) (UniProt P06280)", "experiment": "Counterscreen for Glucocerebrosidase Inhibitors: qHTS Assay for Human alpha-Galactosidase at pH 4.5 (AID 992)", "in_short": "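Steps: enzyme (2 nM final), then compound across 0.7 nM to 77 uM, then 80 uM fluorogenic galactopyranoside substrate; incubate 20 min at room temperature; quench at pH 10; measure fluorescence at 365/440 nm.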"}, "[14]": {"target": "alpha-glucosidase (Oryza sativa, rice) (UniProt Q653V4)", "experiment": "Counterscreen for Glucocerebrosidase Inhibitors: qHTS Assay for Rice alpha-Glucosidase at pH 5.0 (AID 997)", "in_short": "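Endpoint fluorogenic assay at pH 5.0: compounds (0.7 nM to 77 uM) titrated against 4 nM rice enzyme and 400 uM 4-MU-alpha-glucoside for 20 min at room temperature; NaOH/glycine stop, read ex 365/em 440 nm, Hill-fitted AC50.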"}, "[15]": {"target": "Catechol O-methyltransferase (Homo sapiens) (UniProt P21964)", "sequence (P21964 whole entry, looked up)": "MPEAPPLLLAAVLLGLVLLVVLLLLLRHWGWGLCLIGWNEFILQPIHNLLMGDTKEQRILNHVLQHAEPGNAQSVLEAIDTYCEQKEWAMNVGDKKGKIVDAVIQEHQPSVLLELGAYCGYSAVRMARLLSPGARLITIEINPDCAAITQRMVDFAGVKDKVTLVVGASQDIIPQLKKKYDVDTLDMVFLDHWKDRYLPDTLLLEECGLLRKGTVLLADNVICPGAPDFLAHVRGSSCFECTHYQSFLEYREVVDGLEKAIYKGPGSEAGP", "experiment": "Confirmatory Screen for Target Class Profiling of Small Molecule Inhibitors of Methyltransferases (AID 1745852; calls by dose curve)", "conditions": "MTase-Glo luminescence, SAH detection, recombinant enzyme; measured here: COMT max response; stronger effect = lower value"}, "[16]": {"target": "Guanidinoacetate N-methyltransferase (Homo sapiens) (UniProt Q14353)", "experiment": "Confirmatory Screen for Target Class Profiling of Small Molecule Inhibitors of Methyltransferases (AID 1745852); note: potency is the fitted concentration of half-maximal effect", "conditions": "activity change, negative = inhibition: at 57.3 µM (top of the series) unless noted"}, "[17]": {"target": "Nicotinamide N-methyltransferase (Homo sapiens) (UniProt P40261)", "sequence (P40261 whole entry, looked up)": "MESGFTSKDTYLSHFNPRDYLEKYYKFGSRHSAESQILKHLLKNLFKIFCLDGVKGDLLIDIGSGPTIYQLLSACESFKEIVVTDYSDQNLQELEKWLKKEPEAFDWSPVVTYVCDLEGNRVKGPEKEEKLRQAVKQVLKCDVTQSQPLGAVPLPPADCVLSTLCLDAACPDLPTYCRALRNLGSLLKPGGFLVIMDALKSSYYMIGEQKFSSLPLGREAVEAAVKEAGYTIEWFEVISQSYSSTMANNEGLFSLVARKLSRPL", "experiment": "Confirmatory Screen for Target Class Profiling of Small Molecule Inhibitors of Methyltransferases (AID 1745852)", "conditions": "MTase-Glo luminescence, SAH detection, recombinant enzyme; measured here: NNMT max response; stronger effect = lower value"}, "[18]": {"target": "Phenylethanolamine N-methyltransferase (Homo sapiens) (UniProt P11086)", "sequence (P11086 whole entry, looked up)": "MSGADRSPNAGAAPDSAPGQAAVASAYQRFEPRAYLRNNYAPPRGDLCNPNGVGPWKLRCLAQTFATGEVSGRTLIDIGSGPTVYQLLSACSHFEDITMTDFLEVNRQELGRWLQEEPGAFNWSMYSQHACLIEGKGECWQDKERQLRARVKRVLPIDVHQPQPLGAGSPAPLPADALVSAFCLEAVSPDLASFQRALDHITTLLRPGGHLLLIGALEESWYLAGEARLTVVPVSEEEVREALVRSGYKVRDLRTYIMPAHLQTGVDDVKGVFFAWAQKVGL", "experiment": "Confirmatory Screen for Target Class Profiling of Small Molecule Inhibitors of Methyltransferases (AID 1745852)", "conditions": "MTase-Glo luminescence, SAH detection, recombinant enzyme; measured here: PNMT max response; stronger effect = lower value"}, "[19]": {"target": "Glutathione peroxidase 1 (Homo sapiens) (UniProt P07203)", "sequence (P07203 whole entry, looked up)": "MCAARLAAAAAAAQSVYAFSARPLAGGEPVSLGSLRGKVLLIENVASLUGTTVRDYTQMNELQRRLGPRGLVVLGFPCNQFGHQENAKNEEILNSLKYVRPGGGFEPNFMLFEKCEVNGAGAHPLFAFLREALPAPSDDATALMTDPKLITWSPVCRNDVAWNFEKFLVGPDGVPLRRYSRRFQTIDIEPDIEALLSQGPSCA", "experiment": "Primary qHTS Assay for Inhibitors of Recombinant Selenoprotein Glutathione Peroxidase 1 (GPX1) (AID 1845191); note: nearly all actives have a fitted effect of over 65% in size", "in_short": "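GPX1 10 nM, GR 100 nM, GSH 1 mM, NADPH 0.5 mM, CHP 0.5 mM (final). 30-min cpd preincubation, RT. Ex340/Em450 read t=0, t=15 min.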"}, "[20]": {"experiment": "NCATS anti-infectives library activity on HEK293 viability as a counter-qHTS vs the C. elegans viability qHTS (AID 1745854); note: potency is the fitted concentration of half-maximal effect", "in_short": "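Cytotoxicity counter-screen to a worm viability qHTS: CellTiter-Glo luminescence read 10 min after reagent addition. Compounds (final up to 41.7 uM, a 1:5 dilution series) incubated 24 hr at 37C with 1,500 HEK293 cells per well; digitonin control.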"}, "[21]": {"experiment": "NCATS anti-infectives library activity on the primary C. elegans qHTS viability assay (AID 1745855; calls by dose curve; note: potency is the fitted concentration of half-maximal effect)", "in_short": "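GFP read-out by 488 nm laser cytometry at day 0, 3 and 7, gated on object perimeter, area and peak intensity, scored viability of PE254-GFP-FLuc worms exposed to compound in S medium with bacterial capsules at 21 °C.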"}}, "note": "Results filed as inconclusive are left out. A call without a number means that no potency is given here. Calls of active or inactive are those of the source. Unless noted, calls come from the whole dose curve; as a rule, active = well fitted curve in the direction sought with a large enough effect; inconclusive = small, poorly fitted or top-dose-only effect, or another doubt; inactive = no such curve, though single readings can be large; an effect the other way counts as inactive or inconclusive.", "data": [{"smiles": "O=c1cc(O)cc(/C=C\\c2ccc(O)c(O)c2)o1", "values": [{"measurement": "activity change, negative = inhibition", "setting": "[1]", "result": "-18.8% [at 38 µM] (inactive)"}, {"measurement": "Potency", "setting": "[2]", "result": "inactive"}, {"measurement": "activity change, negative = inhibition", "setting": "[3]", "result": "-13.6% [at 38 µM] (inactive)"}, {"measurement": "Potency", "setting": "[4]", "result": "> 46 µM (inactive)"}, {"measurement": "Potency", "setting": "[5]", "result": "> 46 µM (inactive)"}, {"measurement": "Potency", "setting": "[6]", "result": "inactive"}, {"measurement": "Potency", "setting": "[7]", "result": "inactive"}, {"measurement": "outcome", "setting": "[8]", "result": "inactive"}, {"measurement": "Potency", "setting": "[9]", "result": "1.26 µM (active)"}, {"measurement": "Potency", "setting": "[10]", "result": "inactive"}, {"measurement": "outcome", "setting": "[11]", "result": "inactive"}, {"measurement": "outcome", "setting": "[12]", "result": "inactive"}, {"measurement": "outcome", "setting": "[13]", "result": "inactive"}, {"measurement": "outcome", "setting": "[14]", "result": "inactive"}, {"measurement": "activity", "setting": "[15]", "result": 135, "unit": "%"}, {"measurement": "Potency", "setting": "[16]", "result": "24.3 µM (active)"}, {"measurement": "activity", "setting": "[17]", "result": -15.8, "unit": "%"}, {"measurement": "activity", "setting": "[18]", "result": -1.5, "unit": "%"}]}, {"smiles": "COc1ccc(C2CC(=O)c3cc(-c4nc(-c5cccc([N+](=O)[O-])c5)cs4)c(=O)n(-c4ccccc4N)c3C2)cc1", "note": "(stereo unspecified)", "values": [{"measurement": "activity", "setting": "[15]", "result": -0.514, "unit": "%"}, {"measurement": "activity change, negative = inhibition", "setting": "[16]", "result": -4.17, "unit": "%"}, {"measurement": "activity", "setting": "[17]", "result": -5.71, "unit": "%"}, {"measurement": "activity", "setting": "[18]", "result": -5.29, "unit": "%"}, {"measurement": "Potency", "setting": "[19]", "result": "inactive"}]}, {"smiles": "CC(=O)O[C@@]1(C)C[C@@H](O)[C@]2(O)C=CO[C@@H](OC3OC(CO)C(O)C(O)C3O)[C@@H]21", "note": "(stereo partly specified)", "values": [{"measurement": "Potency", "setting": "[20]", "result": "inactive"}]}, {"smiles": "COc1ccc(-c2sc(NC(=O)C(C)(C)C)nc2C)cc1S(=O)(=O)Nc1ccc(O)cc1", "values": [{"measurement": "Potency", "setting": "[20]", "result": "inactive"}]}, {"smiles": "O=C(O)[C@H]1O[C@@H](Oc2cc3oc(-c4ccc(O)cc4)cc(=O)c3c(O)c2O)[C@H](O)[C@@H](O)[C@@H]1O", "values": [{"measurement": "Potency", "setting": "[20]", "result": "inactive"}]}, {"smiles": "COc1ccc(-c2oc3cc(O)cc(O)c3c(=O)c2O)cc1", "values": [{"measurement": "Potency", "setting": "[20]", "result": "inactive"}]}, {"smiles": "Cc1cn2nc([C@@H]3CCCCN3C(=O)c3cc(Cl)ccc3NS(C)(=O)=O)cc2nc1N1CC[C@H](N)C1", "values": [{"measurement": "Potency", "setting": "[20]", "result": "inactive"}]}, {"smiles": "COc1ccc(C2C(C#N)=C(N)OC3=C2C(=O)CC(c2cccc4ccccc24)C3)cc1", "note": "(stereo unspecified)", "values": [{"measurement": "Potency", "setting": "[20]", "result": "inactive"}]}, {"smiles": "Cc1ccc(C2Nc3ccccc3C(=O)N2c2ccccc2)s1", "note": "(stereo unspecified)", "values": [{"measurement": "Potency", "setting": "[20]", "result": "inactive"}]}, {"smiles": "O=c1cc(-c2ccc(O)c(O)c2)oc2c([C@@H]3O[C@H](CO)[C@@H](O)[C@H](O)[C@H]3O)c(O)cc(O)c12", "values": [{"measurement": "Potency", "setting": "[20]", "result": "inactive"}]}, {"smiles": "C[C@H]1CC[C@@]2(O)C(C)(C)[C@@H]3CC[C@@]2(C)[C@H]1C3", "values": [{"measurement": "Potency", "setting": "[20]", "result": "inactive"}]}, {"smiles": "O=[N+]([O-])c1ccc(S(=O)(=O)N2CCN(c3ccnc4cc(Cl)ccc34)CC2)c([N+](=O)[O-])c1", "values": [{"measurement": "Potency", "setting": "[20]", "result": "10 µM (active)"}]}, {"smiles": "C=C[C@@H]1C[C@]1(NC(=O)[C@@H]1C[C@@H](Oc2ncc(OC)c3ccc(Cl)cc23)CN1C(=O)[C@@H](NC(=O)OC(C)(C)C)C(C)(C)C)C(=O)NS(=O)(=O)C1CC1", "values": [{"measurement": "Potency", "setting": "[20]", "result": "inactive"}, {"measurement": "Potency", "setting": "[21]", "result": "20.5 µM (active)"}, {"measurement": "Potency", "setting": "[19]", "result": "inactive"}]}]}
